# A selection: hits, their analogues and other compounds. The true share with any hit is near 2.5%.
# Mcl1 Bid PPI = disrupts binding of human Mcl-1 to Bid peptide | Q07820 | TR-FRET Mcl-1/Bid-Dy647 peptide binding, 1536-well | inhibition, % at 21.7 µM | 220,000 tested, 0.97% active | AID 1021;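 active = compounds that cut the binding signal by more than half at the single screening dose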;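 note: His-tagged Mcl-1 with europium anti-His antibody binding Bid BH3 peptide; 0% = Mcl-1 plus peptide wells and 100% = peptide-only wells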
# Target sequence (Q07820 whole entry, looked up): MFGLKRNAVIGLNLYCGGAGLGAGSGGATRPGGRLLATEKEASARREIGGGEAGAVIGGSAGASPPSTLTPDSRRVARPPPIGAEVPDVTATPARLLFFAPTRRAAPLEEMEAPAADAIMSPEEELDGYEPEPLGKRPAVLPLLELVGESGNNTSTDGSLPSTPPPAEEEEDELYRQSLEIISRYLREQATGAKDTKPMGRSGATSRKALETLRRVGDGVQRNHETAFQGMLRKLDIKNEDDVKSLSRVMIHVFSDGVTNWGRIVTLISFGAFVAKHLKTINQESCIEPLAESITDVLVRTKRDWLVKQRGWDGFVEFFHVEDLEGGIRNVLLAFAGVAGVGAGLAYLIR
# Mcl1 Noxa PPI = Mcl-1/Noxa interaction inhibition. inhibition, % at 21.7 µM. Q07820. 220,000 tested, 1.5% active. TR-FRET Mcl-1/Noxa peptide binding, 2 h;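 active = compounds that cut the protein-peptide binding signal by more than 50% relative to plate controls in a single-dose test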;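 note: His-tagged Mcl-1 with rhodamine Noxa BH3 peptide and terbium anti-His antibody; 0% = Mcl-1 plus Noxa peptide wells and 100% = peptide-only wells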
# 14-3-3 Bad inh = disrupts binding of bovine 14-3-3 zeta to phospho-Bad peptide | 220,000 tested, 0.71% active | TR-FRET 14-3-3zeta/Dy647-pBad peptide displacement, 1 h | P63103 | inhibition, % at 21.7 µM | AID 781;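 active = inhibition above about 70%, limit read from the data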;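 note: 0% = full 14-3-3 plus peptide FRET controls and 100% = background without 14-3-3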
# Target sequence (P63103 whole entry, looked up): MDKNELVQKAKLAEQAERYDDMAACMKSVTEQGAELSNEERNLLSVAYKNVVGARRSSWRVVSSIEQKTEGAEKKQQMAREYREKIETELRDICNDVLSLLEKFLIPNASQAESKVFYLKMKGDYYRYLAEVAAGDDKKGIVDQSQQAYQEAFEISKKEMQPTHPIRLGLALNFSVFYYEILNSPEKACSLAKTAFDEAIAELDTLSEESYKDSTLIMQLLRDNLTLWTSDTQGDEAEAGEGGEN
# MCL1-BIM inh = inhibitors of human MCL1 binding to BIM-BH3 peptide; GST-MCL1 / FITC-Bim-BH3 fluorescence polarization; Q07820; inhibition, % at 10.9 µM; 320,000 tested, 0.68% active;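 active = inhibition above the mean inhibition of all tested compounds plus 3 SD, set per campaign, cut at about 40% in these data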;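 note: 0% = DMSO wells and 100% = unlabeled Bim-BH3 peptide control; higher means more loss of mP so more displacement of Bim peptide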
# Mcl-1 Bim block = inhibitors of Bim-Mcl-1 interaction, human; Q07820; Bead-based flow cytometry, Bim peptide-Mcl-1 binding; inhibition, % at 10 µM; 190,000 tested, 0.1% active; AID 1009; in the data active = inhibition above about 40%;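 note: 0% = no compound tracer wells and 100% = peptide blocker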
# Starred values were filed as active, the others as inactive; x = no result shown; [ ] = remark or other dose.
SMILES,Mcl1 Bid PPI,Mcl1 Noxa PPI,14-3-3 Bad inh,MCL1-BIM inh,Mcl-1 Bim block
COc1ccc2nc(S(=O)Cc3ncc(C)c(OC)c3C)[nH]c2c1 (configuration not stated),11,84*,-4,20,-1
O=C(Nc1cccc(Cl)c1)Nc1nnc(-c2ccncc2)s1,44,91*,81*,28,0
O=C1/C(=C/c2ccc([N+](=O)[O-])cc2)C=C(c2ccccc2)N1c1ccc(O)cc1,6,60*,-2,2,-3
O=C1c2ccc3c4c(ccc(c24)C(=O)N1c1cccc(O)c1)C(=O)N(c1cccc(O)c1)C3=O,-50,49,-1,8,x
Nc1nnc(CC(=O)N/N=C/c2ccc(-c3ccc(Cl)cc3Cl)o2)s1,49,51*,49,12,x
COc1ccccc1N1C(=N)S/C(=C\c2ccc(-c3ccccc3C(=O)O)o2)C1=O,-27,53*,-10,-8,2
Cc1ccc(NC2c3ncccc3C(=O)N2Cc2ccc(F)cc2)cc1 (configuration not stated),51*,32,57,3,-4
NC(=O)c1c(NC(=O)c2ccncc2)sc2c1CCCC2,-53,19,-1,-1,2
O=C(N/N=C/c1ccc(OC(=O)c2cccs2)cc1)c1cccc(F)c1,9,25,72*,-3,x
Cc1noc2ncnc(Oc3ccccc3Cl)c12,2,6,-1,6,1
Clc1ccc2c(N/N=C/c3ccc(Br)cc3)ccnc2c1,45,42,46,-1,4
Cc1ccc2c(c1)N(C(=O)CCC(=O)N1CCOCC1)CCO2,x,x,x,0,x
CC1=C(C(=O)OCC(C)C)C(c2cc3c(cc2Br)OCO3)NC(=O)N1C (configuration not stated),-15,10,-1,6,1
Cc1ccc(NC(=O)CC2C(=O)NCCN2C(=S)Nc2ccccc2)c(C)c1 (configuration not stated),-79,0,75*,7,-1
CC(C)C(=O)NC(=S)Nc1sc2c(c1C(N)=O)CCCC2,-80,64*,2,22,0
COc1cccc(CC2(CO)CCN(Cc3ccc4cccc(F)c4n3)CC2)c1,-7,18,90*,-8,-11
COc1cccc(N(CC(=O)N2CCN(C)CC2)S(=O)(=O)c2ccccc2)c1,60*,4,-4,2,1
CCOc1cccc(OCCCCn2ccnc2)c1,58*,36,34,7,-2
O=c1c2cc(N3CCOCC3)ccc2[nH]c(=S)n1Cc1ccc(Cl)cc1,5,20,7,7,-10
O=C(NCc1cccs1)Nc1cccs1,-31,0,-8,12,0
COc1cc(/C=C2\SC(=Nc3c(C)n(C)n(-c4ccccc4)c3=O)NC2=O)ccc1O,-35,51*,-11,x,0
N#Cc1c(-c2ccco2)c2c([nH]c1=S)CCCC2,1,59*,11,17,-3
Cc1n[nH]c(C)c1S(=O)(=O)N1CCN(c2ccccn2)CC1,70*,-10,-7,-3,-3
CS(=O)(=O)NN1C(=O)c2ccccc2NC1c1cccc(O)c1 (configuration not stated),-9,4,-3,0,5
COc1cc(=O)n2c(-c3ccccc3)csc2n1,-4,3,-5,1,0
SMILES,Mcl1 Bid PPI,Mcl1 Noxa PPI,14-3-3 Bad inh,MCL1-BIM inh,Mcl-1 Bim block
Cc1ccc(S(=O)(=O)N/N=C/c2cnn(C)c2C)cc1,70*,4,-11,1,-8
Cc1nc(Nc2ccccc2)sc1C(=O)Nc1ccccc1,-13,0,-6,3,x
CCc1ccccc1NC(=O)CCS(=O)(=O)c1ccc(Br)cc1,x,x,x,2,x
Cc1cc(NC(=O)c2noc3c2CCc2ccccc2-3)no1,67*,41,-5,-1,0
CCCOc1cccc(C(=O)N(Cc2ccco2)C2CCS(=O)(=O)C2)c1 (configuration not stated),-29,8,-4,6,-2
CNC(=O)C(=O)NCCN1CCN(C(=O)c2ccc([N+](=O)[O-])cc2)CC1,91*,-12,-20,-4,1
COc1cccc(CN2CCN(CC(=O)NCCc3ccccc3)CC2)c1,x,x,x,21,x
CCCSC1=N/C(=C\C=C\c2ccco2)C(=O)S1,5,76*,-1,39,0
CCN(CC)c1ccc(C(=O)OCC(=O)Nc2ccccc2-c2ccccc2)cc1,-2,5,1,0,-4
CC(C)C(O)(C#CCN1CCCCC1)c1ccccc1 (configuration not stated),18,31,80*,0,-2
CC(C)Oc1ccc(S(=O)(=O)N2CCCCC2)cc1NC(=O)C1=COCCO1,x,x,x,-6,x
N=c1n(Cc2ccccc2)c2ccccc2n1CC(O)COc1ccccc1 (configuration not stated),64*,19,10,-2,1
COc1ccc(NC(=O)C2CCCN(S(C)(=O)=O)C2)cc1OC (configuration not stated),x,x,x,0,x
Cc1ccc(O)c(NC2=C(Cl)C(=O)N(Cc3ccccc3)C2=O)c1,56*,88*,35,x,33
C=CCn1c(SCC(=O)Nc2sccc2C(N)=O)nc2ccc(Cl)cc2c1=O,61*,30,26,8,-3
C/C=C/c1ccc(OCCCNC(C)CC)c(OC)c1 (configuration not stated),59*,8,37,-6,-4
Cc1cccc2c1c1ccc3c(c1n2C)C(=O)C=CC3=O,40,108*,10,x,x
O=C(OCC#CCSc1nnc(-c2ccccc2)o1)c1ccco1,-22,10,3,-2,-3
CCCCN(CCCC)C(=O)C[n+]1cccc(/C=N/O)c1,-16,11,-14,4,-1
O=C(c1ccc(-n2cncn2)c([N+](=O)[O-])c1)N1CCN(c2cccc(Cl)c2)CC1,x,x,x,-4,x
COc1ccc(/C=N/NC(=O)Nc2cccc3nsnc23)cc1,53*,2,1,-8,-2
CCN1/C(=C/c2cc[n+](C)cc2)C=Cc2cc(C)ccc21,-57,56*,-19,-35,-1
O=C(Nc1cccc(O)c1)c1cc(-c2ccc3c(c2)OCO3)on1,x,x,x,-3,x
CC(=O)N(C)C1=C(O)c2ccccc2C(=O)C1=O,5,6,70*,1,0
Cc1cccn2c(=O)c3cc(C(=O)NCCc4ccccc4)c(=N)n(Cc4ccco4)c3nc12,x,x,x,7,x
CC(C)CCN(CCC(C)C)C/C(O)=C(\C#N)c1nc(-c2ccccc2)cs1,-29,13,-1,4,0
CNC(=S)Nc1ccc(C)c(NC(=S)NC)c1,-20,58*,-1,12,-5
CN(C)CCCN=Cc1c(-c2ccccc2)[nH]n(-c2nc3ccccc3s2)c1=O,-28,-17,-24,1,-2
CC(C)COC(=O)C(N)C(C(=O)OCC(C)C)c1ccccc1 (configuration not stated),19,14,28,1,-3
CC(C)C(c1nnnn1C(C)(C)C)N1CCOCC1 (configuration not stated),19,21,71*,2,-3

# Source: PubChem BioAssay
